Hit rate of the full screen: of about 290,000 compounds, about 3,000 (1%) were called active. What follows is part of a selection rich in actives, with near analogues and random picks from the rest. Values without a mark were called inactive. Cut-off read from the data, not from the text of the source: active = inhibition mostly above about 36% (no sharp cut-off); inactive = mostly below about 34%.
Experiment: inhibition of NOD1-driven NF-kB reporter – cell-based, luminescence, uHTS, primary screen (AID 1578);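 note: HEK-293T reporter cells stimulated with the NOD1 agonist gamma-tri-DAP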
Conditions: NOD1-driven NF-kB luciferase reporter cells, at 4 µM, active compounds read high
Work on O=[N+]([O-])c1ccc(-[n+]2c(-c3ccccc3)cc(-c3ccccc3)cc2-c2ccccc2)cc1 yielded an inhibition of -8.8%. CCN(CC)S(=O)(=O)c1ccc(NN=C(C#N)C#N)cc1 gave an inhibition of 9.7%. With CC#CP(=O)(OC)C(O)(CF)c1ccccc1 (centres undefined) the inhibition was -41.2%. Work on C/C(=C\c1ccc(N(C)C)cc1)[N+](=O)[O-] yielded an inhibition of 41.9%. C=CCn1c(O)c(C(CC)=NCCc2ccccc2)c(=O)[nH]c1=O showed an inhibition of -24.2%. In the case of CC1CCN(S(=O)(=O)c2ccc(NN=C(C#N)C#N)cc2)CC1, the inhibition is reported as -29.8%. N#CC(C#N)=NNc1ccc(S(N)(=O)=O)cc1 showed an inhibition of -10.8%. For CC(C)n1c(O)c(C2c3cc(Cl)ccc3Oc3[nH]c(=O)n(C(C)C)c(=O)c32)c(=O)[nH]c1=O (centres undefined), the inhibition was 61.3% (active). Work on CCN(CC)CCCN=Cc1c(O)n(CCc2ccc(F)cc2)c(=O)[nH]c1=O yielded an inhibition of 19.7%. Work on CN1CCN(c2nc([N+](=O)[O-])nn2C)CC1 yielded an inhibition of -15.4%. CCOC(=O)Cc1csc(NC(=O)c2c(O)c3ccccc3n(CCC(C)C)c2=O)n1 gave an inhibition of -27.7%. C=CCn1c(O)c(/C(C)=N/N2CCCCCC2)c(=O)[nH]c1=O gave an inhibition of -6.9%. Work on Cc1nn(-c2ccccc2)c2c1CC1(C(=O)N(C)C(=O)N(C)C1=O)C1CCCCN21 (centres undefined) yielded an inhibition of -10.6%. Compound COc1cc(C=C2C(=O)NC(=O)NC2=O)ccc1OCc1ccc([N+](=O)[O-])cc1 has an inhibition of -52%. With Cn1cc(/C=C2\C(=O)NC(=O)N(c3ccccc3)C2=O)c2ccccc21 the inhibition was -3.2%. C/C1=C\[C@@H](C)C/C=C/[C@H]2[C@@H]3O[C@]3(C)[C@@H](C)[C@H]3[C@H](Cc4c[nH]c5ccccc45)NC(=O)[C@]32C(=O)/C=C/C(=O)[C@@H]1O gave an inhibition of -3.4%. In the case of CCc1ccc(CN2CCCC(C(=O)c3sccc3C)C2)o1 (centres undefined), the inhibition is reported as -19%. For COC(=O)c1c(C)n(Cc2ccc3c(c2)OCO3)c2ccc(O)cc12, the inhibition was 48.3% (active). With Cc1ccc2cc(C=C(C#N)C#N)c(Cl)nc2c1 the inhibition was 72.2% (active). Compound CC(C)n1c(=O)c(C=Nc2ccc(S(N)(=O)=O)cc2)c(O)n(Cc2ccco2)c1=O has an inhibition of -37.7%. COCCCN=Cc1c(O)[nH]c(=S)[nH]c1=O showed an inhibition of -7.3%. With CC(=O)c1cn(Cc2ccccc2C#N)c2ccccc12 the inhibition was 78% (active). Compound C=C(C)Cn1c(=O)n(CC2CS2)c2ccccc21 (centres undefined) has an inhibition of 8.9%. CN(C)C(=O)Oc1ccc2c(c1)O/C(=C\c1cccc([N+](=O)[O-])c1)C2=O gave an inhibition of -9.1%. In the case of Cc1cc(C)n(-c2ccc(NN=C(C#N)C#N)cc2)n1, the inhibition is reported as 41.2% (active). C/C(=N\N1CCCCCC1)c1c(O)n(C2CCCCC2)c(=O)[nH]c1=O showed an inhibition of -7.2%. For COc1cc(/C=C(/C)[N+](=O)[O-])ccc1OCc1ccccc1Cl, the inhibition was 86.8% (active). For Cc1cccc(N2C(=O)NC(=O)/C(=C\C=C\c3ccco3)C2=O)c1, the inhibition was -6.1%. In the case of CCC1(OC(=O)CN)C(=O)OCc2c1cc1n(c2=O)Cc2cc3ccccc3nc2-1 (centres undefined), the inhibition is reported as 71.2% (active). With c1ccc(-c2cc(-c3ccccc3)[n+](-c3ccccc3)c(-c3ccccc3)c2)cc1 the inhibition was 65.7% (active). For CCOC(=O)CNC(=O)CNC(=O)C(Cc1ccc(N(CCCl)CCCl)cc1)NC(C)=O (centres undefined), the inhibition was -43.1%. Compound O=C(CSC1c2ccccc2-c2ccccc21)N/N=C/c1ccccc1C(=O)O has an inhibition of -22.4%. With CCc1ccc(N2C(=O)NC(=O)/C(=C\C=C\c3ccco3)C2=O)cc1 the inhibition was 89.4% (active). With O=C(CNC(=O)OCc1ccccc1)NCC(=O)Nc1ccc(Br)cc1C(=O)c1ccccc1 the inhibition was 22%. For Cc1ccsc1C(=O)C1CCCN(Cc2cnc(N3CCCC3)s2)C1 (centres undefined), the inhibition was 11.2%. Work on CCN(CC)CCN=Cc1c(O)n(Cc2ccco2)c(=O)[nH]c1=O yielded an inhibition of -5.5%. For COCCOC(=O)C1=C(N)Oc2c(c(=O)oc3ccccc23)C1c1ccncc1 (centres undefined), the inhibition was -14.2%. Compound CCOC(=O)c1ccc(NC(=O)c2c(O)[nH]c(=O)[nH]c2=O)cc1 has an inhibition of -19%. Work on Cc1cc(C)cc(N2C(=O)NC(=O)/C(=C\C=C\c3ccco3)C2=O)c1 yielded an inhibition of 67.1%. For CCNC(=O)[C@H]1O[C@@H](n2cnc3c(N)ncnc32)[C@H](O)[C@@H]1O, the inhibition was -5.6%. Compound CC1CCCCN1Cc1c[nH]c2ccccc12 (centres undefined) has an inhibition of -3.8%. With Cc1ccc(N2CCN(CCc3ccccc3)CC2)cc1 the inhibition was 10.7%. CCCCN1C(=O)/C(=C/C=C/c2ccco2)C(=O)NC1=S gave an inhibition of -32.6%. In the case of Cc1ccc(N2C(=O)NC(=O)/C(=C/C=C/c3ccco3)C2=O)cc1, the inhibition is reported as 87.4% (active). With CCCCCn1c(=O)c(C(=O)Nc2nc(CC(=O)OCC)cs2)c(O)c2ccccc21 the inhibition was -28.8%. COc1ccccc1N1CCN(Cc2ccccc2Cl)CC1 gave an inhibition of -17.2%. O=P(O)(O)C#Cc1ccccc1 gave an inhibition of -12.9%. With CC(=O)[C@@]1(O)CC[C@H]2[C@@H]3CC=C4C[C@@H](O)CC[C@]4(C)[C@H]3CC[C@@]21C the inhibition was -24.8%. Compound CCOc1cc2c(cc1OCC)-n1cccc1C(c1ccc(OC)cc1)NC2 (centres undefined) has an inhibition of -5.9%. Cc1cc(C)n2nc(C)[n+](C)c2n1 showed an inhibition of -17.4%. In the case of CCCCCn1c(=O)c(C(=O)Nc2cccc(C)c2)c(O)c2ccccc21, the inhibition is reported as -15.2%. O=C(CSC1c2ccccc2-c2ccccc21)N/N=C/c1ccccc1 showed an inhibition of 14.7%. Work on O=C(NC(Cc1cnc[nH]1)C(=O)O)c1ccccc1 (centres undefined) yielded an inhibition of -20.8%. For CCCCCCn1c(=O)c(C(=O)Nc2ccncc2)c(O)c2ccccc21, the inhibition was 63.9% (active). For CCCCCCn1c(=O)c(C(=O)Nc2nc(CC(=O)OCC)cs2)c(O)c2ccccc21, the inhibition was 58.7% (active). Compound O=C(/C=C/c1ccc2c(c1)OCO2)c1c(O)n(CCC2=CCCCC2)c(=O)[nH]c1=O has an inhibition of 34.4%. Nc1ccccc1-[n+]1c(-c2ccccc2)cc(-c2ccccc2)cc1-c1ccccc1 showed an inhibition of -5.4%. With C=CCn1c(O)c(C(CC)=Nc2cccc(C(=O)O)c2)c(=O)[nH]c1=O the inhibition was 5.1%. CCOc1ccc(-n2c(O)c(C=Nc3ccc(NC(C)=O)cc3)c(=O)[nH]c2=O)cc1 gave an inhibition of -7.1%.

— PubChem BioAssay AID1578 (Sanford-Burnham Center for Chemical Genomics, 2009)
